Compound activity from PubChem BioAssay.
ALOX12 inh = Primary qHTS assay for inhibitors of human arachidonate 12S-lipoxygenase (ALOX12): Round 2; 580,000 tested, 1.1% active; purified 12hLO, xylenol orange hydroperoxide absorbance; Potency, µM (highest dose often 108 µM), inactives show at the top dose activity change, negative = inhibition, most hits filed as inhibitors; note: % is set by controls: 0 for no effect and ±100 for the full control effect
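Purified human 12hLO at 150 nM in 25 mM Hepes, 0.01% Triton X-100, pH 7.0, preincubated 15 min at room temperature with compound. Reaction started with 40 uM arachidonic acid, 30 min at room temperature. Hydroperoxide measured by Fe-xylenol orange, 573/405 nm absorbance ratio.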
HP1b chromo inh = HTS for Inhibitors of HP1-beta Chromodomain Interactions with Methylated Histone Tails; Chromobox protein homolog 1 (Homo sapiens), P83916; AlphaScreen HP1-beta / biotin-H3K9me3 peptide binding; Potency, µM (top dose mostly 114 µM), without a hit: at the highest dose activity change, negative = inhibition, most hits filed as inhibitors; 390,000 tested, 0.56% active; AID 540317, 2011; note: nearly all actives have a fitted effect of over 70% in size
Target sequence (P83916 whole entry, looked up): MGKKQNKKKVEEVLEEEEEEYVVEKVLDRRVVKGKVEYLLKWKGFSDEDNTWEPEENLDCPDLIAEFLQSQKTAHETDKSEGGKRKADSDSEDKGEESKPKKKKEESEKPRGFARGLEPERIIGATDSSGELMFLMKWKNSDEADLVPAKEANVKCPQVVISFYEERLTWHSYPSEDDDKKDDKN
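AlphaScreen: HP1-beta (50 nM) preformed 30 min with biotin-H3(1-18)K9me3 peptide (50 nM) in PBS pH 7.4, 0.01% Tween-20. Compound added for 30 min at RT, then streptavidin donor/nickel chelate acceptor beads (10 ug/mL) for 30 min.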
G9a inh = qHTS Assay for Inhibitors of Histone Lysine Methyltransferase G9a; Potency, µM (titrated, usually from 102 µM), without a hit: at the highest dose activity, negative = inhibition, hits mostly inhibitors; G9a H3K9 monomethylation, AlphaScreen, 2 h; AID 504332, 2011; Histone-lysine N-methyltransferase EHMT2 (Homo sapiens), Q96KQ7; 350,000 tested, 8.8% active; note: % is set by controls: 0 for no effect and ±100 for the full control effect; nearly all actives have a fitted effect of over 75% in size
Target sequence (Q96KQ7 913-1193 limits assumed): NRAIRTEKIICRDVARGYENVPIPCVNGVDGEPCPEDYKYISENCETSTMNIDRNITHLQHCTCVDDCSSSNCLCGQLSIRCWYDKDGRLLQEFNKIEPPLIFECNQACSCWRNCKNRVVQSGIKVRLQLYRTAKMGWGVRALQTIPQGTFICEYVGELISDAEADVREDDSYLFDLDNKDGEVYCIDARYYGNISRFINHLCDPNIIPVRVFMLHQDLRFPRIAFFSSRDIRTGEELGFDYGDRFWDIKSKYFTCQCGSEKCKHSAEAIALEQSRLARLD
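Chemiluminescent proximity detection of H3K9 monomethylation, read after 10 min bead incubation in the dark. Reaction: 20 nM G9a, 500 nM biotin-H3K9 peptide, 20 uM SAM cofactor, 2 h, room temperature, following 15 min enzyme-compound preincubation.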
BAZ2B inh = qHTS Assay for Inhibitors of BAZ2B; Potency, µM (top dose mostly 114 µM), without a hit: at the highest dose activity change, negative = inhibition, most hits filed as inhibitors; AlphaScreen BAZ2B-H3K14Ac peptide displacement; AID 504333, 2011; Bromodomain adjacent to zinc finger domain protein 2B (Homo sapiens), Q9UIF8; 360,000 tested, 4.4% active; note: % is set by controls: 0 for no effect and ±100 for the full control effect; nearly all actives have a fitted effect of over 60% in size
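BAZ2B (50 nM) with biotin-H3(5-23)K14Ac peptide (50 nM) in PBS pH 7.4, 0.01% Tween-20, preformed 30 min, then compound 30 min at room temperature; top concentration 110uM. AlphaScreen streptavidin donor/nickel chelate acceptor beads (10 ug/mL final), 20 min dark, signal read.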
Sfp PPTase inh = qHTS Assay for Inhibitors of Bacillus subtilis Sfp phosphopantetheinyl transferase (PPTase). AID 1490, 2009. 310,000 tested, 3.5% active. 4'-phosphopantetheinyl transferase ffp (Bacillus subtilis), Q9F4F7. Potency, µM, for the others: largest response in the series, negative = inhibition, usual class: inhibitors. Biochemical Sfp PPTase activity, qHTS;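 note: the enzyme is Sfp with the accession as filed and its product quenches rhodamine fluorescence; 0% = enzyme reaction without inhibitor and -100% = no enzyme wells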
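Fluorescence-quenching assay with 15 nM Sfp, 5 uM rhodamine-CoA and 12.5 uM BHQ-2-labelled ybbR peptide in pH 7.6 Hepes/MgCl2 buffer. Enzyme was pre-incubated with compound for 15 min at room temperature. Rate was taken from the 30-min fluorescence change (525/598 nm).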
JMJD2A Tudor = qHTS Assay for Inhibitors of JMJD2A-Tudor Domain; Lysine-specific demethylase 4A (Homo sapiens), O75164; AlphaScreen JMJD2A-Tudor / H3K4me3 peptide binding; Potency, µM (highest dose often 114 µM), inactives show at the top dose activity change, negative = inhibition, hits mostly inhibitors; 390,000 tested, 4.4% active; AID 504339, 2011; note: % is set by controls: 0 for no effect and ±100 for the full control effect; nearly all actives have a fitted effect of over 50% in size
* marks the source's active call; other numbers are inactive results; ? = inconclusive; . = no result given; [ ] = remark or other dose. Hits are enriched below; roughly 8.7% of the tested compounds scored in any of these assays. Calls come from the whole dose curve; as a rule, active = well fitted curve in the direction sought with a large enough effect; inconclusive = small, poorly fitted or top-dose-only effect, or another doubt; inactive = no such curve, though single readings can be large; an effect the other way counts as inactive or inconclusive. Potency is the fitted concentration of half-maximal effect.

SMILES	ALOX12 inh	HP1b chromo inh	G9a inh	BAZ2B inh	Sfp PPTase inh	JMJD2A Tudor
N#Cc1ccc(CN2CCc3nc(C(=O)Nc4cccc(C(F)(F)F)c4)oc3CC2)cc1	13.1%	.	.	.	.	.
CCOC(=O)C1=C(C)OC(N)=C(C#N)C1c1cc(C)sc1C (stereo not drawn)	103.1%	29.2%	.	-26.3%	5.1%	-11.1%
COc1cc(OC)cc(C(=O)NNC(=S)NC(=O)c2cccnc2)c1	?	59.2%	28.2µM*	16.8%	1.2%	-6.8%
Cc1nnc(SCC(=O)Nc2ccc(Br)cn2)[nH]c1=O	-9.0%	56.4%	50.1µM*	5.0%	-14.7%	-18.8%
CCc1ccc(C2NC(=S)NC3=C2C(=O)N(c2ccccc2OC)C(c2ccc(CC)cc2)N3)cc1 (stereo not drawn)	-1.8%	17.8%	-43.5%[59 µM]	?	-11.7%	-22.8%
CS(=O)(=O)Oc1ccc(Br)c2cccnc12	-9.2%	28.8%	13.7%[0.501 µM]	2.9%	-1.1%	-0.7%
Cc1ccc(-c2noc(C3CCCN(S(=O)(=O)c4ccc(S(=O)(=O)N(C)C)cc4)C3)n2)o1 (stereo not drawn)	-0.9%	0.7%	18.8%[59 µM]	8.9%	7.6%	-22.7%
CNC(=S)N(CCc1c(C)[nH]c2ccc(C)cc12)Cc1cccnc1	-26.9%	9.1%	79.4µM*	?	4.6%	-27.6%
COc1ccc(NC(=O)CSc2nnc(-c3ccc(C)cc3)c(=O)[nH]2)cc1	-28.5%	.	.	.	.	.
Cc1cccc(NC(=O)CSCC(=O)Nc2ccccc2N2CCCC2)c1	92.4%	-5.4%	?	35.5µM*	9.0%	?
COc1cc(C2CC(=O)Nc3c(C(=O)O)cn(-c4ccc(F)cc4)c32)cc(OC)c1OC (stereo not drawn)	-56.8%	.	.	.	.	.
Cc1ccccc1C(=O)Nc1ccc(Cl)c(C(F)(F)F)c1	-10.6%	.	.	.	.	.
Cc1ccc(C(=O)n2c(=S)nc3ccccn32)cc1	.	.	25.1µM*	9.4%	?	.
O=C(NNc1nc2c(F)cccc2s1)c1cc(=O)c2ccccc2o1	-24.2%	18.6%	35.5µM*	-38.1%	-15.4%	-31.9%
CCc1ccc2c(c1)c(=O)c(S(=O)(=O)c1ccc(Cl)cc1)cn2CC	4.9%	21.3%	1.9%[59 µM]	56.2µM*	.	-16.6%
COc1ccc2[nH]c(C)c(CCNC(=S)Nc3cccc(C)c3C)c2c1	?	?	?	35.5µM*	29.1%	56.2µM*
C[n+]1cccc2cccc([O-])c21	-21.6%	1.4%	.	56.2µM*	-22.1%	?
Cc1c(Cl)cccc1NC(=O)NCc1ccc(F)cc1	-2.1%	11.2%	50.1µM*	-4.6%	2.6%	-8.3%
O=C(c1ccc(Br)o1)N1CCN(c2ccc(F)cc2)CC1	0.0%	2.5%	-8.5%[59 µM]	-31.9%	5.1%	-16.5%
O=C(O)CC1C(=O)NCCN1CCCc1ccccc1 (stereo not drawn)	-5.1%	24.9%	28.2µM*	1.1%	10.8%	-19.9%
O=C1/C(=C/c2ccncc2)SC(=S)N1C1CCS(=O)(=O)C1 (stereo not drawn)	-3.3%	10.7%	?	4.4%	50.1µM*	-5.3%
COCC1CN(C)CC12CCN(C(=O)Cc1cccc(F)c1)CC2 (stereo not drawn)	24.1%	.	.	.	.	.
CCN(CC)C(=O)CN(C)C(=O)c1cc2cc(Cl)ccc2nc1C	-38.4%	.	.	.	.	.
CCN(CC)c1ccc(C2C(C(=O)OCCOC)=C(C)NC3=C2C(=O)CCC3)cc1 (stereo not drawn)	-12.1%	46.3%	4.47µM*	-9.4%	-2.5%	-34.8%
COc1ccccc1NC(=O)Cn1c(C)ccc(NS(=O)(=O)c2ccccc2)c1=O	7.4%	.	.	.	.	.
SMILES	ALOX12 inh	HP1b chromo inh	G9a inh	BAZ2B inh	Sfp PPTase inh	JMJD2A Tudor
CCCc1[nH]c2ccc(C(=O)OC)cc2c1CCC	-14.2%	-2.7%	?	?	9.2%	?
CC1=CC(C)(C)Nc2ccc(OC(=O)c3ccco3)cc21	?	-13.4%	?	50.1µM*	-7.6%	?
CCc1cc(C=NC2CCCCC2)c(O)s1	0.0%	-9.8%	12.6µM*	-30.9%	-19.9%	-35.4%[57.1 µM]
Cc1cc(C)cc(NC(=O)Cn2c(N3CCOCC3)nc(C)cc2=O)c1	-6.0%	.	.	.	.	.
COc1ccc(-n2nc(C(=O)NCC(=O)Nc3cccc(Cl)c3)c3ccccc3c2=O)cc1OC	-4.6%	10.4%	8.1%	3.2%	56.2µM*	-33.5%
C=CCc1cc(Cl)ccc1OCCOCCNC(C)(C)C	?	-30.3%	25.1µM*	50.1µM*	-12.9%	14.1µM*
Cc1ccc(-c2nc(C#N)c(NCc3ccco3)o2)cc1	?	3.9%	-28.4%[59 µM]	-31.0%	1.7%	4.1%
Cc1ccc(CNS(=O)(=O)c2ccc(F)c(F)c2)n1C	?	-20.4%	44.7µM*	-23.8%	4.8%	-26.2%
CS(=O)(=O)NCCCNc1ccc(C(F)(F)F)cc1[N+](=O)[O-]	12.8%	9.5%	-21.1%	-32.6%	3.2%	-14.0%
CCN1CCCC1CNC(=O)CSCc1cccc(C)c1 (stereo not drawn)	13.0%	.	.	.	.	.
Cc1[nH]c2ccccc2c1C(=O)C(C)OC(=O)c1ccc(F)cc1Cl (stereo not drawn)	2.8%	.	.	.	.	.
CCOC(=O)c1ccc(NC(=S)Nc2ccc3[nH]c(=O)[nH]c3c2)cc1	-29.2%	2.6%	.	-5.9%	39.8µM*	-10.0%
O=c1[nH]c(=S)[nH]nc1Cc1ccc(Cl)c(Cl)c1	6.31µM*	30.8%	50.1µM*	16.2%	25.1%	-9.1%
COc1ccc(C(=O)CSc2nnc(CCc3ccccc3)n2-c2ccccc2)cc1	?	17.1%	39.8µM*	-0.9%	-17.7%	56.2µM*
O=C(c1cc(F)ccc1F)N1CCCC2(C1)NC(=O)N(Cc1ccc(Cl)cc1)C2=O (stereo not drawn)	-24.3%	.	.	.	.	.
O=C(N/N=C/c1ccc(C(F)(F)F)cc1)c1cccs1	-4.0%	.	.	.	.	.
Cc1ccc(-c2cc(=O)c3cc(F)ccc3[nH]2)cc1	-1.7%	40.6%	-1.8%	2.5%	24.5%	-4.2%
O=C(CSc1nnc(-c2ccco2)n1CC1CCCO1)c1ccc(F)cc1 (stereo not drawn)	-14.7%	?	44.7µM*	-23.4%	50.1µM*	3.16µM*
FC1(F)C[C@@H](c2nnc(C3CC3)o2)N(C2CCOCC2)C1	55.8%	.	.	.	.	.
